Laboratory results as given in PubChem BioAssay (NCI).
About 83,000 compounds went through this panel and 20% of them were active in at least one assay; those are over-represented in the sample as a whole.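 Single-dose data. Exposure time 48 hours. Values below 10 considered active.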 Unmarked numbers belong to inactive results. Active and inactive are the calls of the source.

Assays:
Assay in all cases: NCI-60 one-dose screen, 48 h (100 = growth as untreated, 0 = no growth, -100 = all killed)
Settings in all cases: 10 µM unless noted
[1] = system: NCI-H23 lung
[2] = system: NCI-H226 lung
[3] = system: NCI-H322M lung
[4] = system: HOP-62 NSCLC
[5] = system: NCI-H460 lung
[6] = system: HOP-92 NSCLC
[7] = system: NCI-H522 lung
[8] = system: A549/ATCC NSCLC
[9] = system: 786-0 renal
[10] = system: COLO 205 colon
[11] = system: DU-145 prostate
[12] = system: K-562 leukemia
[13] = system: MALME-3M melanoma
[14] = system: MDA-MB-231 breast
[15] = system: RXF 393 renal
[16] = system: SF-268 CNS
[17] = system: SF-295 CNS
[18] = system: SF-539 CNS
[19] = system: UACC-257 melanoma
[20] = system: M14 melanoma

SMILES	growth [1]	growth [2]	growth [3]	growth [4]	growth [5]	growth [6]	growth [7]	growth [8]	growth [9]	growth [10]	growth [11]	growth [12]	growth [13]	growth [14]	growth [15]	growth [16]	growth [17]	growth [18]	growth [19]	growth [20]
C[N+]1=C(/C=C/c2ccc(O)c3ncccc23)C(C)(C)c2ccccc21	80.1%	15%	97.4%	30%	32.8%	87.1%	51.9%	17.9%	66.7%	35.7%	85.2%	16.5%	115%	64.6%	32.5%	81.8%	72.9%	25.9%	85.3%	67.5%
Nc1nc(Cl)cc(=O)n1Cc1ccccc1	88.1%	87.6%	89.6%	97.8%	105%	88.3%	86.7%	94.6%	101%	114%	98.9%	106%	93.2%	92%	101%	103%	95.5%	96.2%	93.1%	93.3%
COc1ccc(C2NC(=O)C(C#N)c3c2sc2c(F)cccc32)c(OC)c1 (stereo not given)	64.8%	62.2%	90.4%	57.4%	31.8%	42.2%	7.97% (active)	58.5%	68.5%	88.3%	90.5%	23.9%	39.8%	72.7%	9.65% (active)	52.1%	27.7%	8.87% (active)	68.3%	37.8%
CC1=C([Se]CC(OC(=O)[C@@H](CSSC(C)(C)C)NC(=O)OC(C)(C)C)C(=O)NC(C)(C)C)C(=O)c2ccccc2C1=O (stereo not given in full)	-63.7% (active)	-56.8% (active)	-73.6% (active)	-51% (active)	-52.1% (active)	-72.2% (active)	7.01% (active)	1.99% (active)	-93.8% (active)	-84.7% (active)	-98.7% (active)	31.9%	-65.8% (active)	-42.2% (active)	-67.3% (active)	-96.6% (active)	-42.2% (active)	-100% (active)	-60% (active)	-84.8% (active)
COc1cc(C(=O)N/N=C/c2cc3cc(OCc4ccccc4)ccc3nc2OC)cc(OC)c1OC	90.2%	78.4%	98%	83%	78.7%	66.7%	70.2%	82.2%	85.5%	102%	102%	74.6%	110%	94.7%	79.6%	79.7%	98.4%	85.8%	79.2%	83.4%
N[C@@H](Cc1ccccc1)[C@@H](O)C(=O)NCc1ccc(F)cc1	106%	103%	104%	119%	103%	94.9%	95.9%	104%	98.5%	111%	110%	97%	107%	100%	118%	95.7%	95.5%	105%	107%	101%
COc1ccc2[nH]c(-c3ccccc3)c(/C=C(\C#N)S(=O)(=O)c3ccccc3)c2c1	60%	99.5%	77.8%	79.1%	20%	63.2%	64.3%	45.1%	69.1%	46.6%	70.1%	5.1% (active)	47.7%	56.8%	57.5%	72.2%	43.2%	42.3%	78.6%	42.7%
Cc1c(C(=O)N[C@@H](Cc2ccccc2)C(=O)C(=O)NCc2ccc(F)cc2)[nH]c2ccccc2c1=O	101%	89%	98.8%	106%	56.9%	94.4%	91.4%	97.3%	102%	-42.1% (active)	105%	84.2%	102%	100%	103%	97.4%	105%	101%	101%	103%
CC(=O)N1CCN(c2ccc(OCC3CO[C@](Cn4ccnc4)(c4ccc(Cl)cc4Cl)O3)cc2)CC1 (stereo not given in full)	78.3%	58.7%	93.6%	74.4%	96.4%	61.4%	82.4%	85.2%	77.6%	86.9%	105%	56.6%	77.4%	77.5%	80.6%	96%	97.6%	91%	83.7%	83.8%
COc1ccc(C(Cc2ccccc2)NCCN2CCOCC2)cc1 (stereo not given)	100%	109%	95.7%	93.1%	107%	106%	71.1%	97.8%	89.4%	96.1%	110%	101%	86.8%	110%	104%	98%	99.4%	99.6%	109%	90.6%
CCN1C(=O)N(CC)C2Nn3c(s/c(=C4\C(=O)Nc5ccccc54)c3=O)=NC21 (stereo not given)	48.6%	79.3%	71.5%	68.4%	23.7%	69.7%	15.4%	55.1%	32%	19.5%	10.2%	20.2%	56.5%	48.3%	-1.37% (active)	64.9%	56.6%	10.9%	67.4%	14.9%
CC(=O)O.CN1[CH-]N(Cc2ccc(C#N)cc2)c2ccccc21.[Ag+]	105%	103%	105%	108%	97.9%	116%	-89.1% (active)	68%	103%	54%	111%	45.8%	102%	110%	117%	109%	110%	106%	81.2%	100%
CC(=O)OC[C@H]1OC(Sc2sc(C(=O)c3ccc(Br)cc3)c(N)c2-c2nc3ccccc3s2)[C@H](OC(C)=O)[C@@H](OC(C)=O)[C@H]1OC(C)=O (stereo not given in full)	88.4%	65.6%	91.8%	91.1%	107%	98.3%	94.1%	92.2%	94.4%	108%	110%	92.2%	98.1%	80.6%	115%	93%	97.1%	95.2%	104%	96.1%
NCCCNc1nc2ccccc2c2c(=O)c3cc(C(F)(F)F)ccc3sc12	49.6%	86.8%	56.8%	52.7%	-69.7% (active)	32.6%	-3.15% (active)	-16.6% (active)	61.1%	-41.4% (active)	-0.179% (active)	-21.4% (active)	87.1%	-35.2% (active)	55.7%	47.1%	71.7%	-20% (active)	96.1%	-26.9% (active)
Fc1cc(-c2nnc3sc(-c4ccc(Cl)cc4Cl)nn23)c(Cl)cc1Cl	83%	97.6%	89.7%	97.9%	57.6%	81.5%	86.6%	66.3%	59.6%	72.3%	92.7%	107%	52.3%	74.8%	65.4%	71.5%	78.4%	108%	85.1%	97.5%
Nc1nn(C(=O)Nc2ccc(Cc3ccccc3)cc2)c2ccc(Cl)cc12	70.1%	63.5%	65.9%	67.8%	28.9%	99.8%	73.1%	38.3%	64%	34.9%	85.6%	3.86% (active)	55.9%	59.7%	93.3%	81.4%	27%	-19.2% (active)	42.1%	37.2%
